p53null 39C tox: qHTS Screen for Compounds that Selectively Target Cancer Cells with p53 Mutations: Cytotoxicity of p53 Null Cells at the Nonpermissive Temperature; H1299 p53-null (neo) cells, 39C, ATPlite viability, 24 h; Potency, µM (series often up to 46.1 µM), inactives show at the highest dose activity, negative = cell killing, most hits filed as cytotoxic; 55,000 tested, 0.97% active; AID 904, 2007;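 note: potency is the fitted concentration of half-maximal effect; 0% = DMSO only and -100% = full killing by 100 µM tamoxifen; nearly all actives have a fitted effect of over 50% in size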
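Concentration-response (up to 46 uM) was run for 24 h at the nonpermissive 39C on H1299-p53A138V or H1299-neo cells. ATP content was measured with ATPlite luminescence. AC50 values were Hill-modeled after normalizing between DMSO and 100 uM tamoxifen killing.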
pS6 MEF inh: Acumen qHTS Assay for Inhibitors of the mTORC1 Signaling Pathway in MEF (Tsc2-/-, p53-/-) Cells: Sytravon; Tsc2-/- p53-/- MEF, phospho-rpS6 immunofluorescence/PI, 24 h; 44,000 tested, 0.78% active; Potency, µM (highest dose often 38.3 µM), without a hit: at the highest dose activity change, negative = inhibition, usual class: inhibitors;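 note: potency is the fitted concentration of half-maximal effect; plate controls were DMSO for no effect and rapamycin for full effect; nearly all actives have a fitted effect of over 50% in size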
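Cell-based qHTS: Tsc2-/- p53-/- MEF, 24 h cpd, 37 °C; fix/perm, anti-phospho-S6 Alexa-488 + PI; Acumen 488 nm scan; pS6/PI ratio, % positive cells; rapamycin 7.5 nM = inhibition ref; PI count = viability.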
p53null 32C tox: qHTS Screen for Compounds that Selectively Target Cancer Cells with p53 Mutations: Cytotoxicity of p53 Null Cells at the Permissive Temperature; H1299-neo p53 null cells, ATP luminescence, 24 h, 32C; Potency, µM (highest dose often 46.1 µM), for inactives: at the top dose activity change, negative = cytotoxicity, most hits filed as cytotoxic; 55,000 tested, 0.62% active; AID 903, 2007;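 note: potency is the fitted concentration of half-maximal effect; 0% = DMSO only and -100% = full killing by 100 µM tamoxifen; nearly all actives have a fitted effect of over 55% in size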
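Cells lacking p53 (H1299-neo) are plated at 600 per well and allowed to settle overnight at 37C. Test compounds (up to 46 uM) are added and held 24 hours at 32C, then ATP is quantified by luminescence.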
SKOV3 invasion: Primary qHTS assay for Inhibitors of ovarian cancer metastasis using an organotypic tumor microenvironment (TME) model; SKOV3ip1-GFP adhesion/invasion on 3D omental model, fluorescence; Potency, µM (top dose mostly 45.8 µM), without a hit: top-dose activity change, negative = inhibition, actives largely listed as inhibitors; 46,000 tested, 0.1% active; AID 1963576, 2024;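 note: potency is the fitted concentration of half-maximal effect; plate controls were DMSO wells for no effect and tomatine positive control wells for full effect; nearly all actives have a fitted effect of over 65% in size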
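Adhesion/invasion was scored as fixed GFP-labeled SKOV3ip1 cell counts (488/509 nm), normalized to DMSO and tomatine controls. Cancer cells in serum-free medium, with four compound doses (0.36-46 umol/L), sat 2 hr at RT then 16 hr at 37 C on a 48 hr fibroblast/mesothelial/ECM culture.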
S16 viability: Cell viability qHTS assay in S16 Pmp22-F2sN cells; S16 Pmp22-F2sN Schwann cells viability, CellTiter-Glo, 24 h; Potency, µM (series often up to 57.5 µM), for inactives: at the top dose activity change, negative = cytotoxicity, actives largely listed as cytotoxic; 43,000 tested, 0.48% active; AID 1508642, 2021; note: potency is the fitted concentration of half-maximal effect; % is set by controls: 0 for no effect and ±100 for the full control effect; nearly all actives have a fitted effect of over 65% in size
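S16 Pmp22-F2sN Schwann cells (500-1,000/well) in phenol-red-free DMEM with 10% FBS received 23 nL compound by pin tool for 24 h at 37 °C. Viability was then read as CellTiter-Glo luminescence after 15 min at room temperature.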
PMP22 txn prim: Cell-based coincidence reporter assay to measure PMP22 gene transcription in S16 Pmp22-F2sN cells - Primary screen; Potency, µM (highest dose often 57.5 µM), without a hit: top-dose activity change, negative = inhibition, usual class: inhibitors; 43,000 tested, 2% active; S16 Pmp22-F2sN Schwann cells (luciferase reporters placed in the Pmp22 gene), FLuc/NLuc coincidence luminescence, 24 h; AID 1508649, 2021; active = clear falling dose curves in both reporters; inconclusive = both reporters move, but less clearly or upward; inactive = either reporter flat; the % is the NLuc reporter signal; note: potency is the fitted concentration of half-maximal effect; % is set by controls: 0 for no effect and ±100 for the full control effect
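Rat S16 Pmp22-F2sN cells, 500-1,000/well in phenol red-free DMEM + 10% FBS, compound-treated 24 h (37C, 5% CO2). Luminescence: FLuc read, Stop&Glo added, NLuc read.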
NLuc saturating: Biochemical NLuc saturation counterscreen for small molecule modulators of PMP22 gene expression - Nano-Glo assay | shares compounds with PMP22 txn prim | Secreted NLuc enzyme (filtered S16 cell medium), Nano-Glo luminescence | 690 tested, 4% active | Potency, µM (series often up to 57.5 µM), inactives show top-dose activity change, negative = inhibition, actives largely listed as inhibitors; note: potency is the fitted concentration of half-maximal effect; % is set by controls: 0 for no effect and ±100 for the full control effect
NLuc Km ctr: Biochemical coelenterazine-based NLuc counterscreen for small molecule modulators of PMP22 gene expression - Km assay; shares compounds with PMP22 txn prim; secreted NLuc enzyme, coelenterazine luminescence, Km conditions; Potency, µM (series often up to 57.5 µM), for the others: at the highest dose activity change, negative = inhibition, actives largely listed as inhibitors; 690 tested, 5% active; AID 1508639, 2021; note: potency is the fitted concentration of half-maximal effect; % is set by controls: 0 for no effect and ±100 for the full control effect
FLuc ctr PMP22: Biochemical FLuc counterscreen for small molecule modulators of PMP22 gene expression. shares compounds with PMP22 txn prim. purified P. pyralis FLuc, luminescence, 10 min. Potency, µM (titrated, usually from 57.5 µM), inactives show at the top dose activity, negative = inhibition, hits mostly inhibitors. 690 tested, under 10 active. AID 1508640, 2021; note: % of control where 0% means no effect
Target sequence (P08659 whole entry, looked up): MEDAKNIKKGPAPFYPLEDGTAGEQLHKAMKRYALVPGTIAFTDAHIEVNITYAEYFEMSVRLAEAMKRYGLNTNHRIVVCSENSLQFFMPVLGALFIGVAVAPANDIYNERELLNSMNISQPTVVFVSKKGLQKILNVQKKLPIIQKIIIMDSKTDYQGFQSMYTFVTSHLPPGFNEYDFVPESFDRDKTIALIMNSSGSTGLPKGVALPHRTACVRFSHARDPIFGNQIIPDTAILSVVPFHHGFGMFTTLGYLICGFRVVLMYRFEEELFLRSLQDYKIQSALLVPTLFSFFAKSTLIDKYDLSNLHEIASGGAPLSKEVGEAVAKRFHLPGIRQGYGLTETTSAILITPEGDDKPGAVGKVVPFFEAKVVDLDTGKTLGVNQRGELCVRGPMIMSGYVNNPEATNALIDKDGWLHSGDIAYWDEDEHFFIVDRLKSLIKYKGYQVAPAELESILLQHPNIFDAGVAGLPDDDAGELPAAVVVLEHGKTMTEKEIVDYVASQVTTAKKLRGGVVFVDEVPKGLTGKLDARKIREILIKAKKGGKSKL
S16 viab conf: Cell viability qHTS assay in S16 Pmp22-F2sN cells - Confirmatory screen; Potency, µM (series often up to 57.5 µM), for inactives: at the highest dose activity change, negative = viability loss, actives largely listed as cytotoxic; S16 Schwann cells viability, CellTiter-Glo ATP luminescence, 24 h; AID 1508641, 2021; shares compounds with PMP22 txn prim; 690 tested, 7% active; note: potency is the fitted concentration of half-maximal effect; % is set by controls: 0 for no effect and ±100 for the full control effect
PMP22 txn conf: Cell-based coincidence reporter assay to measure PMP22 gene transcription in S16 Pmp22-F2sN cells - Confirmatory screen; shares compounds with PMP22 txn prim; S16 Schwann cells Pmp22-F2sN, dual luciferase, 24 h; Potency, µM (top dose mostly 57.5 µM), for the others: top-dose activity change, negative = inhibition, usual class: inhibitors; 690 tested, 22% active; AID 1508646, 2021; active = clear falling dose curves in both reporters; inconclusive = both reporters move, but less clearly or upward; inactive = either reporter flat; the % is the FLuc reporter signal; note: potency is the fitted concentration of half-maximal effect
PMP22 HiBiT cnf: Cell-based HiBiT reporter assay to measure PMP22 protein expression in S16 Pmp22-HiBiT cells - Confirmatory screen; shares compounds with PMP22 txn prim; S16 Schwann cells Pmp22-HiBiT, luminescence, 48 h; Potency, µM (titrated, usually from 27.9 µM), for the others: at the top dose activity change, negative = inhibition, hits mostly inhibitors; 95 tested, under 10 active; AID 1508647, 2021
Target sequence (P25094 whole entry, looked up): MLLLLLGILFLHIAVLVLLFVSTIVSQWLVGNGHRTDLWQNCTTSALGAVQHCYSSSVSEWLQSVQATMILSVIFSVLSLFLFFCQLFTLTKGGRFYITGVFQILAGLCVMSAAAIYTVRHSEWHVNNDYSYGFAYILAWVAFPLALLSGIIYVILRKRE
Numbers without * were called inactive; i = inactive; ? = inconclusive; / = no result shown. The list is not random: actives were taken first. Their share in the collection is about 3%. Unless noted, calls come from the whole dose curve; as a rule, active = well fitted curve in the direction sought with a large enough effect; inconclusive = small, poorly fitted or top-dose-only effect, or another doubt; inactive = no such curve, though single readings can be large; an effect the other way counts as inactive or inconclusive.

SMILES	p53null 39C tox	pS6 MEF inh	p53null 32C tox	SKOV3 invasion	S16 viability	PMP22 txn prim	NLuc saturating	NLuc Km ctr	FLuc ctr PMP22	S16 viab conf	PMP22 txn conf	others
Cc1c2cnn(CC(=O)NCc3ccccc3)c(=O)c2c(C)n1Cc1cccc(Cl)c1	?	?	8%	0%	-13%	13µM*	-12%	-1%	-4%	-10%	?
Cc1ccc(NC(=O)c2ccc3c(=O)n4nc(Nc5ccccc5C)sc4nc3c2)cc1C	?	-1%	-23%	-4%	11%	9.5µM*	-10%	?	-4%	27µM*	13µM*
Cc1ccc(S(=O)(=O)C(CNS(=O)(=O)c2ccc(F)c(C(F)(F)F)c2)c2ccco2)cc1 (stereo unspecified)	-13%	?	6%	5%	?	14µM*	-1%	?	4%	-1%	-12%
COC(=O)c1ccc2c(C(=Nc3ccc(N(C)C(=O)CN4CCN(C)CC4)cc3)c3ccccc3)c(O)[nH]c2c1	/	/	/	-3%	/	/	/	/	/	/	/
Cc1ccc(S(=O)(=O)N2CCN(Cc3noc(CCC(=O)N4CCCCC4)n3)CC2)c(C)c1	-9%	-11%	-4%	-4%	-22%	?	0%	3%	3%	-13%	-16%
Cc1cccc(N2CCN(c3ncnc4onc(C)c34)CC2C)c1 (stereo unspecified)	?	-2%	?	-4%	?	11µM*	/	/	/	/	/
COc1cc(NS(=O)(=O)c2ccc3[nH]c4c(c3c2)CCCC4)cc(OC)c1OC	?	?	-2%	i	-7%	12µM*	-10%	?	-2%	-19%	?
Cc1ccc(C)n1-c1nnc(N2CCCC(C(=O)Nc3ccccc3Br)C2)s1 (stereo unspecified)	0%	-9%	4%	-9%	-12%	17µM*	-17%	?	0%	14%	-20%
CCc1ccc2nc(N3CCN(C(=O)c4ccco4)CC3)sc2c1	-12%	-4%	-29%	-2%	0%	?	/	/	/	/	/
O=C(CSc1c2c(nc3ccc(Cl)cc13)CCCC2)NCc1ccccc1Cl	?	-2%	15%	i	22µM*	11µM*	?	?	-1%	27%	?
CCn1c(-c2nonc2N)nc2cncc(CNC3CCNCC3)c21	/	/	/	-21%	/	/	/	/	/	/	/
CCOc1ccccc1NC(=O)CSc1nnc2[nH]c(=O)cc(-c3ccccc3)n12	26%	-1%	?	-1%	-6%	-46%	/	/	/	/	/
C[C@@]12C[C@@]3(O)O[C@@H](O1)[C@]1(COC(=O)c4ccccc4)[C@@H]3C[C@@]12O[C@@H]1O[C@H](CO)[C@@H](O)[C@H](O)[C@@H]1O	/	/	/	15%	/	/	/	/	/	/	/
COc1cccc(/C=C(\C#N)c2nc3ccc(C)cc3[nH]2)c1	?	?	?	-15%	?	?	/	/	/	/	/
CCN1C[C@H](C)n2c(c(O)c3c(=O)n(Cc4ccc(F)c(Cl)c4)nc(C(=O)NC)c32)C1=O	/	/	/	8%	/	/	/	/	/	/	/
C[C@H](NC(=O)[C@@H](O)c1cc(F)cc(F)c1)C(=O)N[C@@H]1C(=O)N(C)c2ccccc2-c2ccccc21	/	/	/	0%	/	/	/	/	/	/	/
Cc1ccc(-c2nnc(NC(=O)c3ccc4c(c3)OCCO4)o2)c(C)c1	25µM*	3%	-15%	3%	2%	?	/	/	/	/	/
